# Compound activity as filed in PubChem BioAssay.
# Rows were chosen to be rich in hits. Some 4.8% of all compounds tested hit in one or more screens of this group.
# ATXN2 expr inh: Primary qHTS for Inhibitors of ATXN expression; 360,000 tested, 0.72% active; AID 1745845, 2022; HEK-293 ATXN2-luciferase reporter, luminescence, 24 h; Potency, µM (doses to about 57 µM), usual class: inhibitors; also: nearly all actives have a fitted effect of over 55% in size
#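 ATXN2-luciferase reporter cells (luciferase flanked by upstream and downstream ATXN2 gene portions) were treated 24 h at 37 °C with compounds at up to 57 uM. SteadyGlo luminescence gave expression; GF-AFC fluorescence gave viability.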
# DRD3 agonist: qHTS of D3 Dopamine Receptor Agonist: qHTS; 410,000 tested, 0.58% active; D(3) dopamine receptor (Homo sapiens), P35462; max activation, %; D3R DiscoveRx beta-arrestin cells, luminescence, 90 min; in the data active = max activation above about 30%
# Target sequence (P35462 whole entry, looked up): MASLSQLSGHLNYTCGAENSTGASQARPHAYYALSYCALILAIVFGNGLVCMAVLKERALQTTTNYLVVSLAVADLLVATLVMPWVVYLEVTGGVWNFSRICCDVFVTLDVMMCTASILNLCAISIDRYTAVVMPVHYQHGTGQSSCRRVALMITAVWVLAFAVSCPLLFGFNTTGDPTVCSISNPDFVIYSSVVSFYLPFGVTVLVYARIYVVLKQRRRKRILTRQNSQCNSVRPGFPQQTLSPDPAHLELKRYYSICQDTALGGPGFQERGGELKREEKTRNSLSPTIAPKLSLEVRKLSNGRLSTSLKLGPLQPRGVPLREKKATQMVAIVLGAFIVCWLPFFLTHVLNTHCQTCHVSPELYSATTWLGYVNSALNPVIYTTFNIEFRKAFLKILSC
#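 Agonist mode: compounds and dopamine controls were applied to plated cells for 90 min at 37 degrees C after an overnight attachment at 1500 cells/well. Luminescent read-out followed 30 - 60 minutes at room temperature with DiscoveRx detection reagent.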
# DRD3 antagonist: qHTS of D3 Dopamine Receptor Antagonist: qHTS. D3R cells, DiscoveRx beta-arrestin luminescence, antagonist mode; active compounds read low. max response, negative = inhibition, %. 360,000 tested, 2.5% active; in the data active = max response below about -50%; inconclusive = no clear call, values can overlap the other calls
#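 Cells expressing the human receptor were seeded at 1500 cells/well, incubated overnight at 37 degrees C in 5% CO2, then exposed to library compounds with dopamine controls for 90 minutes at 37 degrees C before luminescent detection.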
# HepG2 tox: qHTS for Inhibitors of TGF-b: Cytotox Counterscreen; HepG2 CAGA-GFP viability, ATP luminescence, 18 h; Potency, µM (titrated, usually from 46.1 µM), most hits filed as cytotoxic; 410,000 tested, 0.76% active; AID 588856, 2011
#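 CellTiter-Glo luminescence gave cytotoxicity after 18 hours at 37 degrees C. The cells were HepG2 CAGA-GFP in 1% FBS DMEM, stimulated with 500 pg/mL TGF-beta after compound addition. %Activity was normalised to no-cell wells (complete cell-killing) and DMSO (no toxicity), and curves were fitted and classified.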
# S2 tox: Viability Counterscreen for Primary qHTS for Inhibitors of ATXN expression | AID 651635, 2014 | S2 cells (HEK-293 line with an ATXN2-luciferase reporter) viability, CellTiter-Fluor protease fluorescence, 24 h | Potency, µM (top dose mostly 56.7 µM), usual class: cytotoxic | 400,000 tested, 0.49% active; also: nearly all actives have a fitted effect of over 40% in size
# TGFb inhibitor: qHTS for Inhibitors of TGF-b | HepG2 CAGA-GFP TGF-b/SMAD3 reporter, GFP fluorescence, 18 h; TGF-beta stimulated, 500 pg/mL final | Potency, µM (top dose mostly 46.1 µM), actives largely listed as inhibitors | 410,000 tested, 1.2% active; also: nearly all actives have a fitted effect of over 65% in size
#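 Inhibition was scored as loss of TGF-beta-induced (500 pg/mL final, 18 hours, 37 degrees C) GFP in HEPG2 cells carrying a CAGA-GFP reporter, in DMEM with 1% FBS. Well GFP was summed per cell; Activity was normalised to unstimulated and stimulated DMSO wells, then concentration-response fitting.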
# A number is an active result; i = inactive; ? = inconclusive; nt = not tested or not shown. Unless noted, calls follow the shape of the dose curve; as a rule, active = well fitted curve in the direction sought with a large enough effect; inconclusive = small, poorly fitted or top-dose-only effect, or another doubt; inactive = no such curve, though single readings can be large; an effect the other way counts as inactive or inconclusive.
SMILES,ATXN2 expr inh,DRD3 agonist,DRD3 antagonist,HepG2 tox,S2 tox,TGFb inhibitor
COC(=O)CCC(=O)Nc1sc(C)c(C)c1C(N)=O,i,i,i,i,i,i
CCCCSc1nc(C)c(C(C)=O)cc1C#N,i,i,-52,i,i,i
O=c1cc(N2CCCCC2)nc2n1CCCS2,i,35,i,i,i,i
O=C1CCC[C@@H]2C[C@@]3(C[C@@H]4CCN1[C@H]24)Nc1cc([N+](=O)[O-])ccc1NC3=NC1CCCCC1,i,i,?,i,?,?
CC[n+]1ccc(C)c2cc(P(=O)(c3ccccc3)c3ccccc3)ccc21,i,i,-57.8,i,i,i
COc1cccc(NC(=O)C(Sc2nnc(Nc3ccccc3C)s2)c2ccccc2)c1 (stereo not given),i,i,-54,i,i,?
Cc1cccc(OCCCCn2c(C3CC(=O)N(c4ccc(C)cc4C)C3)nc3ccccc32)c1 (stereo not given),?,i,nt,i,?,10µM
Clc1ccc(OCCCCN2CCCCC2)cc1,i,i,-62,i,i,i
Cc1ccccc1Nc1nnc(-c2ccc(C)c(S(=O)(=O)NCC3CCCO3)c2)c2ccccc12 (stereo not given),?,i,nt,i,?,i
COC(=O)c1ccc(/C=C2/SC(=S)N(CCCC(=O)Nc3ccc(O)cc3)C2=O)cc1,i,i,i,i,i,i
Cc1cc(C(=O)NCCCN2CCN(c3cc(Cl)ccc3C)CC2)n(-c2ccccc2)n1,i,i,-65,i,?,i
COc1ccc(NC(=O)c2oc3ccccc3c2NC(=O)COc2ccc(F)cc2)c(OC)c1,i,i,nt,i,i,i
OC(c1ccc(-c2ccccc2)cc1)c1ncc(-c2ccc(C(F)(F)F)cc2)[nH]1 (stereo not given),?,i,i,i,?,?
O=C(/C(N=Nc1cccc(C(F)(F)F)c1)=C(/O)c1cccs1)C(F)(F)F,?,i,?,i,?,13µM
COc1ccc2nc(N(Cc3cccnc3)C(=O)c3ccc(Cl)cc3)sc2c1,nt,60,nt,i,nt,i
COc1cc(OC)c(NS(=O)(=O)c2c(C(=O)N3CCCCCC3)c(C)n(C)c2C)cc1Cl,i,i,nt,i,i,i
COc1ccc(C(CC(=O)c2ccc(C)cc2)C(C#N)C#N)cc1OC (stereo not given),?,i,?,i,30µM,?
Cc1ccc(-c2nc(CS(=O)(=O)CC(=O)Nc3ccc(Br)cc3F)c(C)o2)cc1,nt,i,nt,i,nt,i
Cc1cc(C)cc(-n2c(SCC(=O)Nc3ccccc3)nc3c(oc4ccccc43)c2=O)c1,i,i,nt,i,i,i
Cn1c(NCc2cccc(Br)c2)nc2ccccc21,i,i,-58,i,i,i
CCCOc1ccc(C2=CC(=O)C[C@H](c3ccc(OC)cc3)C2)cc1,i,36,i,i,i,?
COc1cccc(CNC(=O)CN2N=C(c3ccc(C)cc3)CCC2=O)c1,nt,33,nt,i,nt,i
CC1CCN(CCCCOc2ccc(C(=O)c3ccccc3)cc2)CC1,i,i,-75,i,i,?
COc1cc(=O)n2c(c1C(=O)N(C)Cc1ccsc1)CCN(Cc1c(C)nc3sccn13)CC2,nt,nt,nt,nt,i,nt
CC(=O)c1ccc(OC2(C)CCN(CCOc3ccc(C)cc3)C2)cc1 (stereo not given),i,48,i,i,i,i
SMILES,ATXN2 expr inh,DRD3 agonist,DRD3 antagonist,HepG2 tox,S2 tox,TGFb inhibitor
O=C(COC(=O)c1ccccc1C(=O)c1ccc(Cl)c([N+](=O)[O-])c1)NC1CC1,?,i,-65.9,15.8µM,28.2µM,?
CCOc1ccc(-c2n[nH]c(C)c2Oc2ccc(OC)cc2)c(O)c1,i,i,i,13µM,i,?
Brc1ccc(-c2ccc(CNCc3ccccn3)o2)cc1,nt,i,-74,i,?,i
Cc1ccc(NC(=O)CN2C(=O)C3(SCC(=O)N3c3ccc(F)c(F)c3)c3ccccc32)c(C)c1 (stereo not given),i,i,nt,i,i,i
COc1ccc(OC)c(S(=O)(=O)N2CCN(c3ccccc3)CC2)c1,i,i,i,i,nt,i
COc1ccc(OC)c(CNC(=O)c2ccccc2NC(=O)c2nsc3ccccc23)c1,i,i,nt,i,i,i
CC(=O)c1cccc(NC(=O)CSc2nc(=O)n(Cc3ccco3)c3c2CCC3)c1,i,i,nt,i,?,i
CCN(CC)S(=O)(=O)c1nnc(NC(=O)c2ccc(C(C)C)cc2)s1,nt,i,nt,i,nt,?
O=C(NCCc1ccccc1)[C@@H]1CC=C[C@@H]2CCN(C3CC3)C(=O)[C@@H]21,nt,nt,nt,i,nt,i
CCC1CN(CC(=O)NC(c2ccccn2)C(F)(F)F)Cc2cc(OC)ccc2O1 (stereo not given),nt,nt,nt,nt,i,nt
C=CCc1ccccc1OCC(O)CN1CCN(c2ccc(OC)cc2)CC1 (stereo not given),i,i,-82.0,i,i,i
O=C1c2ccccc2NC(c2ccc(Cl)cc2Cl)N1Cc1ccccc1 (stereo not given),?,i,-53,i,i,?
COc1ccc(/C=N/NC(=O)c2ccc(F)cc2)cc1CN1CCc2cc(OC)c(OC)cc2C1C (stereo not given),i,i,i,i,i,i
O=C(Nc1ccc(OCc2cc(=O)n3c4c(sc3n2)CCCC4)cc1)c1ccccc1,i,i,nt,i,i,i
CC(=O)C(=Cc1ccc(Cl)cc1)C(=O)c1ccccc1,?,i,?,i,28µM,?
CCNCCNc1ccc(Cl)cc1[N+](=O)[O-],i,i,-74.7,i,i,i
CC1=C(C(=O)Nc2ccccc2)C(c2cccn2C)n2ncnc2N1 (stereo not given),i,i,nt,i,i,i
COc1cccc(OCC(O)CN2CCN(c3ccccc3)CC2)c1 (stereo not given),i,30.8,?,i,i,i
Cn1c(=O)oc2cc(S(=O)(=O)N3CCCC(C(=O)NCCN4CCOCC4)C3)ccc21 (stereo not given),i,i,i,i,i,i
O=C(C=Cc1ccco1)c1ccco1,i,i,i,i,i,i
CCCCCCCCC1=NCCc2c1[nH]c1ccccc21,i,i,i,16µM,i,?
Cn1cc(CN2CCC(C(=O)Nc3cccc(-c4cccc(F)c4)c3)CC2)cn1,i,i,i,i,i,11µM
CCCCN(CCC#N)c1ccc(/C=C/c2ccnc3ccccc23)cc1,nt,nt,nt,i,nt,?
